Screening results (PubChem BioAssay)
Hits are enriched below; roughly 11% of the tested compounds scored in any of these assays.
NPR1 antag: blocks ANP-stimulated signaling of human Npr1 receptor | HEK293 hNpr1 GloSensor cGMP, ANP-stimulated luminescence | P16066 | Potency, µM (highest dose often 46.3 µM), inactives show at the top dose activity change, negative = inhibition, most hits filed as inhibitors | actives 1.6% (n = 76,000); calls by dose curve; note: nearly all actives have a fitted effect of over 60% in size
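Compound pre-incubated 30 min at room temperature on GloSensor-loaded HEK293 cells stably carrying hNpr1 and the pGS-40F cGMP biosensor. Stimulation uses hNppA at 0.1 nM final; luminescence is taken at baseline and 20 min post-agonist.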
NIH3T3 tox: NIH 3T3 cell cytotoxicity; actives 4.3% (n = 94,000); AID 1345082; Potency, µM (highest dose often 96.7 µM), for inactives: top-dose activity change, negative = cytotoxicity, hits mostly inhibitors; NIH 3T3 viability, CellTiter-Glo ATP luminescence, 48-72 h; note: nearly all actives have a fitted effect of over 55% in size
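NIH 3T3 cells at 400 cells/well received 23 nL of compound by pintool and were incubated 48 or 72 h at 37 °C. Viability was read as ATP-coupled CellTiter-Glo luminescence.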
Luciferase inh: Photinus pyralis luciferase inhibition. Potency, µM (series often up to 115 µM), most hits filed as inhibitors. purified P. pyralis luciferase, luminescence, biochemical. P08659. actives 2.5% (n = 76,000); note: nearly all actives have a fitted effect of over 65% in size
Target sequence (P08659 whole entry, looked up): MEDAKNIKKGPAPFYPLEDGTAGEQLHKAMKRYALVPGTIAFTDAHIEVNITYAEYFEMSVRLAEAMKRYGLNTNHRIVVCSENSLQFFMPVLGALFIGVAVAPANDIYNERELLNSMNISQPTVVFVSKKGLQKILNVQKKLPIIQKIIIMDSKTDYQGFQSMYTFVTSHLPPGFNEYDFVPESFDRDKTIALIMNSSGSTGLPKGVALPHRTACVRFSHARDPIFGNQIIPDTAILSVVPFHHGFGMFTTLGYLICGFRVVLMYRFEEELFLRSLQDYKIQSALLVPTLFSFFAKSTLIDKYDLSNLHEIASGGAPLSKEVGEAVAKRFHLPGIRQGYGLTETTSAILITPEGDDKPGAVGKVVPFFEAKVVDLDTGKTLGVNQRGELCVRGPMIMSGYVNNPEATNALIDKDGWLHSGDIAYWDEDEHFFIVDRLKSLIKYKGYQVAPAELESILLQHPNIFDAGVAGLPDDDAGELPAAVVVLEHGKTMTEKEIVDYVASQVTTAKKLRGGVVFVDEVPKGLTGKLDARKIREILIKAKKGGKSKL
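Purified P. pyralis luciferase (10nM final) in 50mM Tris acetate pH 7.5, 10mM Mg acetate, 0.01% Tween-20, 0.05% BSA with 10uM D-luciferin and 10uM ATP. Compounds titrated qHTS. Luminescence imaged on CCD.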
HEK cytotox: cytotoxic compounds in HEK 293 cells; HEK 293 viability, ATP luminescence (CellTiter-Glo), 48-72 h; Potency, µM (doses to about 115 µM), for the others: top-dose activity change, negative = cytotoxicity, actives largely listed as inhibitors; actives 6.6% (n = 94,000); note: nearly all actives have a fitted effect of over 60% in size
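250 HEK 293 cells/well; compound by pintool; incubated 48 or 72 hr at 37 degree Celsius; CellTiter-Glo added, 10 min RT, luminescence imaged.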
Starred values were filed as active, the others as inactive; i = inactive; ? = inconclusive; / = no result shown; [ ] = remark or other dose. Unless noted, calls come from the whole dose curve; as a rule, active = well fitted curve in the direction sought with a large enough effect; inconclusive = small, poorly fitted or top-dose-only effect, or another doubt; inactive = no such curve, though single readings can be large; an effect the other way counts as inactive or inconclusive. % is set by controls: 0 for no effect and ±100 for the full control effect; potency is the fitted concentration of half-maximal effect.

SMILES	NPR1 antag	NIH3T3 tox	Luciferase inh	HEK cytotox
COc1ccc(-c2cc(C(=O)NC3CC3)c3c(C4CCCNC4)noc3n2)cc1 (centres undefined)	/	32µM*	/	32µM*
C=CCc1ccccc1OCCN(C)Cc1nc(C)ccc1O	0%	?	i	?
CCOc1ccc(S(=O)(=O)N2CCN(C3(CC)CCN(C(=O)NC)C3)CC2)cc1 (centres undefined)	2%	?	i	?
O=C(c1cc(C2CC2)[nH]n1)N(Cc1ccc2c(c1)OCO2)C1CC1	-7%	-33%	28µM*	?
COc1ccccc1Nc1ccnc(N2CCN(C(=O)c3ccc(F)cc3)CC2)n1	/	22µM*	/	50µM*
COc1cccc(-c2ccc(C(=O)NCCNC(=O)c3ccccc3C)cc2)c1	/	-19%	/	-27%
COCCN(C)C(=O)c1cn(C2CN(C(=O)Nc3ccccc3F)C2)nn1	/	-15%	/	-2%
O=C(NC1CCCCCC1)c1cn2cc(-c3ccccc3)sc2n1	/	-27%[138 µM]	/	-13%[172 µM]
COCC(=O)NC1CCN(C(=O)c2ccc(-c3cncnc3)cc2)CC1	/	-5%	/	-1%
CC(=O)Nc1ccc(CN2CC3CCC(C2)N3c2ccc(C(F)(F)F)cc2)cc1	?	?	i	22µM*
O=C(c1ccccc1F)N1CCC2(C1)C(=O)N(CCc1ccccc1)c1ccccc12 (centres undefined)	19%	?	i	40µM*
O=C(NCc1ccccc1)C1CCCN(Cc2cccc(-c3cccs3)c2)C1 (centres undefined)	/	32µM*	/	?
O=C(N[C@@H]1CN(C(=O)Cc2c[nH]c3ccccc23)C[C@H]1CO)c1ccccc1	/	-17%	/	-10%
CC(C)C(=O)N1CCN(c2nccc(Nc3ccccc3Cl)n2)CC1	/	?	/	40µM*
O=C(NC1CCN(c2ccc3nnc(-c4ccccc4)n3n2)C1)c1ccc(F)cc1 (centres undefined)	/	-3%	/	5%
Cc1ccc2c(n1)O[C@@H](COCc1ccccc1)CN(Cc1ccc3c(c1)OCO3)C2=O	/	13µM*	/	?
COc1cccc(N2C(=O)NC(=NC3CCCCC3)C23CCCN(CCC(C)C)C3)c1 (centres undefined)	/	?	/	40µM*
O=C(c1cc(Cl)ccc1F)N1CCCN(c2cc(-c3ccccc3)[nH]n2)CC1	-19%	-27%	i	?
CCOC(=O)C1CCN(C(=O)C2CCc3nnc(-c4ccc(F)cc4)n32)CC1 (centres undefined)	/	-20%	/	4%
CC1=C[C@@H](CNC(=O)c2cnccn2)[C@H](C(C)C)C[C@H]1Cc1nc2ccc(C)cc2[nH]1	?	?	i	32µM*
CC1(C(=O)NC2CCOCC2)COCc2cnc(Nc3ccccc3)nc21 (centres undefined)	0%[70.6 µM]	?	i	-22%[172 µM]
CCn1ccc(C(=O)N2CC(Oc3ccc(-c4nc(-c5ccccc5)no4)cc3)C2)n1	-17%	40µM*	?	?
CCN(CC)c1cc(CCC(=O)NCc2cccs2)ccn1	-14%	-1%	i	i
O=C(NCc1cccnc1)c1cc(CN2CCC(Cc3ccccc3)CC2)on1	-7%	32µM*	i	-28%
N#Cc1ccc(CN2CCC(N3Cc4cccn4C3=O)CC2)cc1	/	-24%	/	?
SMILES	NPR1 antag	NIH3T3 tox	Luciferase inh	HEK cytotox
COCc1nncn1C1CCN(S(=O)(=O)c2ccc(C)cc2C)CC1	-7%	?	i	-18%
COc1ccc(-c2cc3c(=O)n(CCNC(=O)c4sccc4C)ccn3n2)cc1	-13%	-18%	4.5µM*	?
Cc1ccc(CC(=O)N2CCCN(c3cc(-c4ccccc4)[nH]n3)CC2)cc1	-18%	?	i	50µM*
Cc1ccc(C(=O)N2CCC3(CC(Cc4ccccc4)=NO3)C2)cc1 (centres undefined)	0%[70.6 µM]	?	i	?
Cc1ccc(C(=O)N2CCc3[nH]nc(C(=O)NCCCc4ccccc4)c3C2)cc1	0%	?	i	?
COc1ccc(-c2cccc(C(=O)N3CCC(NC(=O)c4cccc(Cl)c4)CC3)c2)nn1	/	-28%	/	?
Cc1ccc(C2Cn3nnc(-c4noc(-c5cccs5)n4)c3CO2)cc1 (centres undefined)	11%	-3%	i	-2%
COc1ccc(CN2CCc3nc(C(=O)Nc4ccc(Cl)cc4)oc3CC2)cn1	4µM*	?	?	?
Cc1nn(-c2ccccc2)c2c1C(C1CC1)N(CC1CN(C(=O)C3CCCC3)C1)C2=O (centres undefined)	/	45µM*	/	?
OC[C@H]1CCN(Cc2ccc(-c3cccc(Cl)c3Cl)o2)C[C@@H]1O	10µM*	-20%	?	?
Cc1cc(F)cc(CN2CCc3nc(C(=O)NCc4ccncc4)oc3CC2)c1	?	?	i	?
C#CCNC(=O)[C@@H]1Cc2cn(Cc3c(C)noc3C)c3cccc(c23)[C@H](CC(C)C)N1	-29%[70.6 µM]	50µM*	i	40µM*
O=C(NCC1CCOCC1)Nc1cc(F)c(F)c(F)c1	1%	-16%	i	-5%
CC(C)c1cccc(NC(=O)Cn2cccc2-c2nc(-c3ccc4c(c3)OCO4)no2)c1	-3%	28µM*	i	?
Cc1noc(C)c1C(=O)N1CCC(N2C(=O)c3c(c(C)nn3-c3ccccc3)C2C(C)C)C1 (centres undefined)	/	-29%	/	-23%
COc1cccc(CNC(=O)c2ccc(-c3ccc(N4CCSCC4)nc3)cc2)c1	?	-14%	?	?
Cc1ccc(CNC(=O)C2CCN(C(=O)c3ncn4c3COC(c3ccc(Cl)cc3)C4)CC2)cc1 (centres undefined)	5%	-7%	?	-7%
Oc1ccc(-c2cc3c(cn2)CN(Cc2ccccc2)CCN3)cc1F	-2%[70.6 µM]	?	25µM*	?
O=[S+]([O-])(NCC1CN(Cc2ccc3c(c2)CCO3)CC12CN(c1ccccc1)C2)c1ccccc1 (centres undefined)	-14%	?	i	?
O=C(NCc1ccccc1)C1CN(C2CCCCC2)C(=O)N1 (centres undefined)	/	-2%[138 µM]	/	-5%[172 µM]
COc1cccc(-c2cccc(CN3CCCC(C)(NC(C)=O)C3)c2)c1 (centres undefined)	0%[70.6 µM]	?	?	?
Cc1ccccc1C(=O)N1CCC(N2C(=O)c3c(c(C)nn3-c3ccccc3)C2C(C)C)CC1 (centres undefined)	/	?	/	40µM*
Cc1cc2cc(-c3c(C)noc3C)nc(-c3ccc(CO)cc3)c2o1	-2%[70.6 µM]	28µM*	i	?
CN(Cc1cc(C[C@@H]2C[C@H](NCc3ncc[nH]3)C2(C)C)no1)c1ccccc1	-3%[70.6 µM]	100µM*	?	63µM*
